In PubChem BioAssay (NCI):
Compounds without any hit were thinned out: in the full panel of roughly 83,000, 20% have a hit.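 For each line, cells grew in 96-well plates with the test compound present at a single concentration for 48 hours.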 Values without a mark were called inactive. Active and inactive are the calls of the source.

What follows are compounds tested on UACC-62 melanoma (assay: NCI-60 one-dose screen, 48 h (100 = growth as untreated, 0 = no growth, -100 = all killed)). Settings: 10 µM unless noted.
Description: Growth inhibition of the UACC-62 human tumor cell line is measured as a screen for anti-cancer activity. Cells are grown in 96 well plates and exposed to the test compound for 48 hours. Compounds are tested at a single concentration, which is 10^-5 M for most compounds. The reported endpoint is percent growth (GI% or GIPRCNT), where numbers from 0 - 100% represent growth inhibition, and numbers from -100% - 0 represent cell death. For example, a value of 40 represents 60% growth inhibition. A value of 0 means no net growth occurred over the course of the experiment. A value of -40 indicates 40% of cells at the beginning of the experiment died by the end of the experiment. A value of -100 means all cells are dead at the end of the experiment.
NCI-60 Human Tumor Cell Lines Screen was performed using the standard one-dose NCI protocol, which is described in more detail at https://dtp.cancer.gov/discovery_development/nci-60/default.htm.
Compounds with GIPRCNT values below 10 were considered active. Activity score was based on GIPRCNT using the following formula: […]
Score is 0 for GIPRCNT values of 100 or above, 50 for GIPRCNT values of 0, and 100 for GIPRCNT values of -100.

SMILES	growth
COc1ccc(C(=O)N2N=C(c3ccc(Br)cc3)CC2c2cn(-c3ccccc3)nc2-c2ccccc2)cc1 (stereo not given)	74.7%
CCCCCSc1ccc2nc(NC(=O)OCCC)sc2c1	31.1%
COC(=O)C(C)[C@H]1CC[C@@H]2[C@]1(C)CC=C1[C@]23C=C[C@]2(C[C@@H](OC(C)=O)CC[C@]12C)C(C(=O)OC)C3C(=O)OC (stereo not given in full)	79.9%
COc1ccc(OC)c(Cn2cc3c(c2)-c2oncc2CC3)c1	53%
Cc1ccc(C(=O)Nc2ccc(CN3CCN(C)CC3)c(C(F)(F)F)c2)cc1C#Cc1cnc(N)c2ccc(C#N)cc12	25.4%
COc1cccc(Cn2cc3c(c2)-c2oncc2CC3)c1	46.2%
COc1ccccc1CNCCCN1C(=O)c2ccc3c4c(ccc(c24)C1=O)C(=O)N(CCCNCc1ccccc1OC)C3=O	-72.5% (active)
COc1ccc2c(c1)cn1c3ccc(O)cc3[nH]c(=O)c21	39%
N=C(c1ccccc1)N(Cc1ccccc1)Cc1ccccc1	87.3%
COC(=O)c1ccc2[nH]c(O)c(C(=Nc3ccc(N(C)C(=O)CN4CCN(C)CC4)cc3)c3ccc(CCO)cc3)c2c1	73.7%
Cc1ccc(CC(=O)O)c(C)c1	98.8%
CCCCCCNc1nc(N2CCOCC2)c2[nH]c(NCCCCCC)nc2n1	-97.4% (active)
O=C(Nc1cccc(Cn2c(=O)[nH]c3ccc(Oc4ncccn4)cc3c2=O)c1)c1ccc(Cl)cc1	53.9%
CC(=O)NCCN	102%
COc1cc2c(cc1OC)C(Cc1cc(OC)c(OC)cc1[N+](=O)[O-])=NCC2	83.7%
O=C(Cc1ccccc1[N+](=O)[O-])c1ccc2c(c1)OCO2	88.8%
O=c1c(N=Nc2nccs2)c(-c2ccccc2)[nH]n1-c1nc(-c2ccccc2)cs1	12.3%
COC(=O)c1ccc2[nH]c(O)c(C(=Nc3ccc(N(C)C(=O)CN4CCN(C)CC4)cc3)c3cccc(OC)c3)c2c1	36.6%
N#Cc1ccc(OCc2nc(N)nc(N)c2-c2ccc(Cl)c(Cl)c2)cc1	12.2%
COC(=O)Nc1nc2ccc(C(=O)c3ccccc3N(C)C3COC3)cc2[nH]1	27%

SMILES	growth
COc1ccc(-c2nc(Nc3nc4ccccc4[nH]3)nc(N)c2C#N)cc1	89.3%
OC(c1ccccc1)(c1ccccc1)C(F)(F)F	102%
CCN(CC)CCNc1ncnc2c1cnn2-c1ccc(Cl)cc1	-50.5% (active)
N#CCCCCCCCCCCC#N	101%
O=C1C(Cl)=C(Nc2ccc(Nc3ccccc3)c(NC3=C(Cl)C(=O)c4ccccc4C3=O)c2)C(=O)c2ccccc21	39.4%
COc1cc([C@@H]2c3cc4c(cc3[C@H](O)[C@H]3COC[C@@H]23)OCO4)cc(OC)c1OC	42.7%
COc1ccc(/C=C2\SC(=O)N(Cc3cc(=O)oc4ccc(OC)cc34)C2=O)cc1	66.3%
C=C(C)[C@@H]1CC[C@]2(COC(=O)c3ccccc3C(=O)O)CC[C@]3(C)[C@H](CC[C@@H]4[C@@]5(C)CCCNC(C)(C)[C@@H]5CC[C@]43C)[C@@H]12	75.6%
CCCCCCCCCCC(C[N+](C)(C)C/C=C/c1ccccc1)C(O)c1ccccc1 (stereo not given)	17.4%
CC1(C)NCCC[C@]2(C)[C@H]3CC=C4[C@@H]5C[C@](C)(COC(=O)c6ccccc6C(=O)O)CC[C@]5(C)CC[C@@]4(C)[C@]3(C)CC[C@@H]12	88.2%
Nc1nc2c(c3cnccc13)C(c1cccc(Br)c1)Cc1cnccc1-2 (stereo not given)	21.8%
CCOC(=O)c1c2c(cn1Cc1ccccc1)-c1oncc1CC2	91.9%
O=C(O)c1occ(Cl)c1Cl	112%
CCOC(=O)c1sc(NS(=O)(=O)c2ccccc2)nc1C	103%
CC(C)CSc1nc(-c2ccc(F)cc2)c(C#N)c(N2CCCCC2)n1	82.1%
C=CC1CN2CCC1CC2C(O)c1ccnc2ccc(OC)cc12 (stereo not given)	100%
C/C=C/C/C=C/[C@H](C)C[C@H](O)[C@@H]1C[C@@H]2O[C@H]2/C=C/[C@H](O)[C@@H](O)/C=C/C[C@H](C)CC(=O)O1	71.3%
COc1ccc(Cn2cc3c(c2-c2ccccc2)CCc2cnoc2-3)cc1OC	48.7%
C/C=C(/C)C(=O)OC1C=C(CO)C(=O)C(OC(=O)C2(C)OC2C)C1C(C)C (stereo not given)	-73.7% (active)
O=C(Nc1ccc(Cl)c(Cl)c1)O/N=C\c1c(Cl)ccc([N+](=O)[O-])c1Cl	-63.5% (active)
